ER stress death – ER stress cell death inhibition | 0.33% of 48,000 active | CSM14.1 thapsigargin ER stress survival, ATP luminescence | relative survival (cellular ATP), % at 15 µg/mL (by protocol);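 active means survival measured by cellular ATP above 50% at 15 µg/ml in the first screen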;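 further: cell death triggered by about 15 µM thapsigargin; ATP read 24 h after thapsigargin was added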
Large screens that a line does not name were inactive. The sample as a whole holds a higher share of hits than the screen did.

O=C(Nc1ccc(Cl)c(Cl)c1)c1cccc([N+](=O)[O-])c1	none
COc1ccc(-c2ccc(-c3nnc(-c4cccc(C)c4)o3)cc2)cc1	none
COc1ccc(C(=O)N/C(=C\c2ccccc2)C(=O)NCCCN(C)C)cc1	none
COc1ccc(C(=O)N2CCN(Cc3cccc(F)c3)CC2)cc1	none
CC(=O)N1c2ccc(C)cc2C(Nc2ccc(C)cc2)CC1C (centres undefined)	none
O=[N+]([O-])c1cccc(/C=N\N2CCN(C(c3ccccc3)c3ccccc3)CC2)c1	ER stress death 52.4
CC(=O)c1ccc(-c2ccc([N+](=O)[O-])cc2)s1	none
COc1ccc(CCN=CC2=C(O)CC(c3ccccc3)CC2=O)cc1OC (centres undefined)	none
Cc1cccc(NC(=O)Cc2ccccc2)c1	none
CCOC(=O)c1c(NC(=O)c2ccc(F)cc2)sc2c1CC(C)(C)OC2	none
COc1ccccc1N(CC(=O)NC(C)(C)C)S(=O)(=O)c1ccccc1	none
O=C(/C=C/c1ccc([N+](=O)[O-])o1)c1ccc(Br)cc1	none
O=C(Cc1ccccc1)Nc1ccc(OC(F)(F)F)cc1	none
COc1ccc(Cl)cc1NC(=O)c1cc(-c2ccccc2Cl)nc2ccccc12	none
CCOc1ccc(C2C(C(C)=O)=C(O)C(=O)N2CC2CCCO2)cc1 (centres undefined)	none
COc1ccc(OC)c(/C=C(\C#N)c2ccc([N+](=O)[O-])cc2)c1	none
CCOC(=O)c1c(NC(=O)c2ccc(F)cc2)sc(C)c1CC	none
CCC(=O)N1c2ccccc2NC2=C(C(=O)CC(C)(C)C2)C1c1ccc(N(CC)CC)cc1 (centres undefined)	ER stress death 53.3
COc1ccc(NC(=O)CCN2C(=O)/C(=C\c3cccc(OC)c3)SC2=S)cc1	none
O=C1S/C(=C\c2ccc(Br)cc2)C(=O)N1c1ccc(Cl)cc1	none
Cc1ccc(-c2nc3ncccc3o2)cc1NC(=O)/C=C/c1ccco1	none
CC1(C)CC(=O)C2=C(C1)Nc1ccccc1N(C(=O)c1ccccc1)C2c1ccc(C#N)cc1 (centres undefined)	none
O=C(c1cccc(F)c1)N1CCN(Cc2cccc(F)c2)CC1	none
COc1ccc(CCNC(=O)/C(=C/c2ccc(C(C)C)cc2)NC(=O)c2ccccc2)cc1OC	ER stress death 79.3
COc1ccc(OC)c(/C=C2\SC(=S)N(CCC(=O)O)C2=O)c1	none
COc1ccc(/C=C2\C(=O)N(C)C(=S)N(c3ccc(C)cc3)C2=O)cc1OC	none
CCCC(=O)NC(c1ccc(Cl)cc1)c1ccc2cccnc2c1O (centres undefined)	none
CC(C)(C)NC(=O)c1cc(NC(=O)Cc2ccccc2)cc(NC(=O)Cc2ccccc2)c1	ER stress death 73.0
CC(C)(C)NC(=O)c1cc(NC(=O)c2cccs2)cc(NC(=O)c2cccs2)c1	none
O=C(Cc1ccccc1)Nc1ccncc1	none
CCC(=O)N1c2ccccc2NC2=C(C(=O)CC(c3ccccc3)C2)C1c1cccc(Br)c1 (centres undefined)	none
CCOCCOC(=O)C1=C(C)NC2=C(C(=O)CCC2)C1c1ccc(OC)c(O)c1 (centres undefined)	none
CCC(=O)NC(c1ccc(N(C)C)cc1)c1ccc2cccnc2c1O (centres undefined)	ER stress death 59.2
O=[N+]([O-])c1cccc(S(=O)(=O)Nc2ccc(I)cc2)c1	none
CCOc1ccc(NC(=O)COc2ccc(Br)cc2)cc1	none
COc1ccc(CCN=Cc2c(O)n(-c3c(Cl)cccc3Cl)c3ccccc23)cc1OC	ER stress death 119.6
O=C(c1ccc(-c2ccccc2)cc1)N1CCN(Cc2ccc(Cl)cc2)CC1	ER stress death 98.3
CC1=NN(c2ccc(S(N)(=O)=O)cc2)C(=O)/C1=C\c1ccc(-c2cccc([N+](=O)[O-])c2)o1	none
CCC(=O)N1c2ccccc2NC2=C(C(=O)CC(c3ccccc3)C2)C1c1ccc(F)cc1 (centres undefined)	ER stress death 106.0
CC(=O)C(C(C)=O)C1=C(Cl)C(=O)C(=O)c2ccccc21	none
COc1cccc(NC(=O)CCN2C(=O)/C(=C/c3ccc(C)cc3)SC2=S)c1	none
O=C(N/N=C/c1cccc([N+](=O)[O-])c1)C(Oc1ccccc1)Oc1ccccc1	none
OC[C@H]1O[C@@H](Nc2cccc3ccccc23)[C@H](O)[C@@H](O)[C@H]1O	none
O=C(N/N=C/c1ccc(Br)cc1)C1CC(=O)N(c2ccc(Cl)cc2)C1 (centres undefined)	none
NC(=O)c1ccccc1N=Cc1cccc([N+](=O)[O-])c1	none
CC(=O)c1cccc(N2C(=O)C3C4C=CC(C4=C(C)C)C3C2=O)c1 (centres undefined)	none
C=CCn1c(SCC(=O)OCC)nnc1-c1ccc([N+](=O)[O-])cc1	none
CCC(=O)N1c2ccccc2NC2=C(C(=O)CC(c3ccccc3)C2)C1c1cccnc1 (centres undefined)	none
O=C(NCc1ccncc1)C(=O)Nc1nc(C23CC4CC(CC(C4)C2)C3)cs1	ER stress death 88.4
CN(C)CCC(=O)c1cccc([N+](=O)[O-])c1	none
CC(C)COc1ccc(C(=O)N/C(=C/c2ccccc2)C(=O)NCC(=O)OCc2ccccc2)cc1	ER stress death 80.4
O=c1oc(-c2ccc(Cl)c(Cl)c2)nc2cc(Cl)ccc12	none
CCOC(=O)C1=C(c2ccccc2)N=c2s/c(=C\c3cccnc3)c(=O)n2C1c1cccc(OC)c1OC (centres undefined)	none
COc1ccc(NC(=O)CCN2C(=O)/C(=C\c3ccc(C)cc3)SC2=S)cc1	ER stress death 51.0
COc1cc2c(cc1OC)C(C)N(CC(=O)O)CC2 (centres undefined)	none
O=C(CCNC(=O)/C(=C\c1ccccc1)NC(=O)c1ccco1)OCc1ccccc1	none
COc1ccc(C(=O)Nc2nc(C34CC5CC(CC(C5)C3)C4)cs2)cc1	none
C=CCN(CC=C)C(=O)c1cc(-c2ccc(C)s2)nc2ccccc12	none
CCC(=O)N1c2ccccc2NC2=C(C(=O)CC(c3ccc(OC)cc3)C2)C1c1ccccc1 (centres undefined)	none
O=C1/C(=C/c2ccc(-c3ccc([N+](=O)[O-])cc3)o2)SC(=S)N1Cc1ccco1	ER stress death 56.5
CC(C)Cc1nnc(NC(=O)COc2ccccc2)s1	none
O=C(/C=C/c1ccc2c(c1)OCO2)c1ccc(Br)cc1	none
CC(=O)OC(OC(C)=O)C12C=CC(O1)C1C(=O)N(c3cc(C(F)(F)F)ccc3Cl)C(=O)C12 (centres undefined)	none
COc1ccc(C(NC(=O)c2ccccc2)c2ccc3cccnc3c2O)cc1 (centres undefined)	none
CCCS(=O)(=O)c1c(S(=O)(=O)CCC)c2c3ccccc3ccn2c1C(=O)c1ccc(C)cc1	none
COCCNC(=O)/C(=C/c1ccc(C(C)C)cc1)NC(=O)c1ccccc1	none
Cc1cc(C)c(C=C2C(=O)c3ccccc3C2=O)c(C)c1C	none
CCOc1ccc(/C=C2\C(=O)NC(=O)N(c3ccccc3C)C2=O)cc1Cl	none
COc1cc(C(=O)Nc2ccc(NC(=O)c3cccs3)c(C)c2)cc(OC)c1OC	none
CCN1C(=O)/C(=C\c2ccc(-c3ccc([N+](=O)[O-])cc3)o2)SC1=S	none
CCC(=O)N(CCc1ccccc1)C1CC(=O)N(c2ccc(OC)cc2)C1=O (centres undefined)	none
O=C(c1cccc(F)c1)N1CCN(Cc2cccc(Oc3ccccc3)c2)CC1	ER stress death 60.2
CCOC(=O)C1=C(C)N=c2s/c(=C\c3ccc(OCC)c(OC)c3)c(=O)n2C1c1ccc(C)cc1 (centres undefined)	none

Source: PubChem
